PubChem BioAssay (EPA / NIEHS)
Several values for one entry are separate records, joined by “and”; a condition that tells them apart may be missing. Equal values may be shown once. Records with an inconclusive call do not appear. More than one record can exist for a structure, and the calls need not agree. Activity calls are given as the source filed them. The calls were made as follows, unless noted: active = hit-call score of the fitted dose curve at least 0.9, where 1 is the maximum; inactive = score below 0.9.

How the values were obtained:
[1] = molecular target: Estrogen receptor (Homo sapiens) (UniProt P03372); assay: CCTE_Deisenroth_AIME_384WELL_LUC_Active: CCTE's 384-well Estrogen Receptor Transactivation Assay with AIME metabolic competence (ERTA luciferase; metabolism positive), Deisenroth Lab (AID 2284030; active = hit-call score of the fitted dose curve at least 0.9, where 1 is the maximum)
Method in brief: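 Chemicals (10-point, 0.002-200 uM) were first incubated 2 hours with alginate-immobilized induced male Sprague Dawley rat liver S9. The conditioned medium was then applied to VM7Luc4E2 cells for 24 hours, with ER luciferase induction read by luminescence relative to 17beta-estradiol.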

[2] = CCTE_Shafer_MEA_dev_firing_rate_mean: CCTE's Neural Network Formation Assay for Mean Firing Rate, Shafer Lab (AID 2284031);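 as to AC50: curve fitted for loss of firing so AC50 reflects decreased mean firing rate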
Method in brief: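 Primary rat cortical neurons on 48-well, 16-electrode MEAs (PEI-coated, laminin at plating), exposed from day 0 with compound renewed at DIV 5 and 9. Spikes recorded DIV 5, 7, 9, 12; well-mean firing rate collapsed to trapezoidal AUC, loss-of-signal vs DMSO.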

[3] = CCTE_Shafer_MEA_dev_per_burst_spike_percent: CCTE's Neural Network Formation Assay for Percent of Spikes in a Burst, Shafer Lab (AID 2284032);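 as to AC50: fitted as a decrease in burst spike percentage below DMSO baseline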
Method in brief: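 Rat primary cortical neurons on 16-electrode MEA wells, dosed from plating day 0 for 12 days with renewal on DIV 5 and 9; spikes-in-bursts percentage averaged over bursting electrodes, collapsed as AUC across days 5, 7, 9, 12; loss direction versus DMSO.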

[4] = CCTE_Deisenroth_AIME_384WELL_CTox_Active: Cytotoxicity Assessment (CTOX) in CCTE's 384-well Estrogen Receptor Transactivation Assay with AIME metabolic competence (metabolism positive), Deisenroth Lab (AID 2284037; active = hit-call score of the fitted dose curve at least 0.9, where 1 is the maximum;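 also: chemicals first conditioned 2 h by alginate-bound induced rat liver S9 before cells; activity means signal loss indicating cell death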)
Method in brief: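 Cytotoxicity in VM7Luc4E2 breast cells, 24 hour, measured as protease-substrate fluorescence loss, after 2-hour metabolic conditioning with induced rat hepatic S9 in alginate microspheres. Concentrations 0.002 - 200 uM, 10 points, bidirectional fitting.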

[5] = CCTE_Shafer_MEA_dev_active_electrodes_number: CCTE's Neural Network Formation Assay for Number of Active Electrodes, Shafer Lab (AID 2284040; active = hit-call score of the fitted dose curve at least 0.9, where 1 is the maximum;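 as to AC50: potency for loss of active electrodes versus DMSO so lower counts are hits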)
Method in brief: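 Rat cortical primary cultures, 1.5 x 10^5 cells/well, PEI-coated MEA, laminin drop. Continuous exposure DIV 0–12; full media/compound change DIV 5, 9. Readout: electrodes with mean firing ≥5 spikes/min; AUC across days; loss vs DMSO.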

[6] = molecular target: Estrogen receptor (Homo sapiens) (UniProt P03372); assay: CCTE_Deisenroth_AIME_384WELL_LUC_Shift: CCTE's 384-well Estrogen Receptor Transactivation Assay with AIME metabolic competence data shift (ERTA luciferase; difference in metabolism positive and negative), Deisenroth Lab (AID 2284041);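 also: shift is response with S9 minus without S9 so positive means metabolism raised ER signal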
Method in brief: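 Test chemicals (0.002–200 uM, 10-point) were pre-incubated 2 h with alginate microspheres containing phenobarbital/beta-naphthoflavone-induced male Sprague Dawley rat liver S9 or water, then medium was transferred to VM7Luc4E2 cells for 24 h luciferase readout; shift = S9-positive minus S9-negative normalized response.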

[7] = CCTE_Shafer_MEA_dev_burst_rate: CCTE's Neural Network Formation Assay for Burst Rate, Shafer Lab (AID 2284042);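 as to AC50: potency for loss of burst rate below DMSO control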
Method in brief: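 Cells plated, treated day 0; recorded DIV 5, 7, 9, 12; fed and re-treated DIV 5, 9. Endpoint: bursts per recording time, active-electrode well mean, trapezoidal AUC, fitted in decreasing direction against DMSO baseline.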

[8] = CCTE_Shafer_MEA_dev_bursting_electrodes_number: CCTE's Neural Network Formation Assay for Number of Bursting Electrodes, Shafer Lab (AID 2284043; active = hit-call score of the fitted dose curve at least 0.9, where 1 is the maximum;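 as to AC50: potency is for loss of bursting electrodes relative to DMSO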)
Method in brief: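 Read-out is the per-well number of electrodes bursting at least once every 2 minutes, recorded on days 5, 7, 9 and 12 and collapsed by trapezoidal area under the curve. Cultures were primary rat cortical neurons on MEA plates, treated continuously from plating.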

[9] = CCTE_Shafer_MEA_dev_per_burst_interspike_interval: CCTE's Neural Network Formation Assay for Burst Interspike Interval, Shafer Lab (AID 2284044);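 also: mean spike spacing inside bursts as AUC over recordings on days 5 7 9 12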;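 as to AC50: potency for a decrease of within-burst interspike interval below DMSO level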
Method in brief: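 Primary rat cortical neurons on 48-well MEA plates, exposed from day 0 through day 12, treatment renewed at DIV 5 and 9. Within-burst interspike interval recorded days 5, 7, 9, 12, well-averaged, summarised as AUC; negative fit versus DMSO.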

[10] = CCTE_Shafer_MEA_dev_burst_duration_mean: CCTE's Neural Network Formation Assay for Mean Burst Duration, Shafer Lab (AID 2284045)
Method in brief: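 Read-out: average first-to-last-spike interval within single-electrode bursts, averaged over bursting electrodes per well, then summarised as area under the curve across days 5, 7, 9 and 12. Developing rat cortical networks were exposed from day 0.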

[11] = CCTE_Shafer_MEA_dev_interburst_interval_mean: CCTE's Neural Network Formation Assay for Mean Interburst Interval, Shafer Lab (AID 2284046);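 also: well-mean interburst interval of bursting electrodes as AUC over four recording days; curve fitted for decrease in interburst interval relative to DMSO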
Method in brief: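 Developing rat cortical networks on 48-well MEAs receive compound from the day of plating. Burst intervals from each active electrode are averaged per well, and AUC over the recording days is fitted in the negative direction against DMSO.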

[12] = CCTE_Shafer_MEA_acute_burst_percentage_std: CCTE's Neural Acute Assay for Standard Deviation of Burst Percentage, Shafer Lab (AID 2284018);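 also: fitted in the negative direction so actives lower burst percentage SD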
Method in brief: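 Value is percent change from baseline in the across-electrode SD of spikes-in-bursts percentage, wells with >/= 10 active electrodes. Acute 40-min exposure to 0.03-40 uM on DIV 13 or 15 rat cortical cultures, recorded at 37 C after 40-min baseline.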

[13] = CCTE_Shafer_MEA_acute_per_network_burst_spike_number_mean: CCTE's Neural Acute Assay for Average Number of Spikes in a Network Burst, Shafer Lab (AID 2284019);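 as to AC50: curve fitted for loss of signal so actives reduce spikes per network burst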
Method in brief: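 Read-out is mean spike count per network burst, taken as percent change between a 40-min pre-exposure and a 40-min post-exposure recording per well. Rat primary cortical neurons on MEAs at 37 C, DIV 13 or 15; compounds at 0.03-40 uM.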

[14] = CCTE_Shafer_MEA_acute_per_network_burst_spike_number_std: CCTE's Neural Acute Assay for Standard Deviation of Number of Spikes in a Network Burst, Shafer Lab (AID 2284020);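 also: fitted for decrease in spike-number SD versus DMSO so actives lower it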
Method in brief: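 Spontaneous network activity of primary rat cortical neurons is recorded extracellularly before and after a 40-min compound exposure (0.03-40 uM) at 37 C. The endpoint is the well's percent change in burst spike-number SD.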

[15] = CCTE_Shafer_MEA_acute_per_network_burst_electrodes_number_mean: CCTE's Neural Acute Assay for Mean Number of Electrodes in a Network Burst, Shafer Lab (AID 2284021);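 also: curves fitted for decreases only so hits reduce electrodes per burst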
Method in brief: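 Rat primary cortical neurons on 48-well MEAs, DIV 13 or 15, were treated at 0.03-40 uM. Spikes were detected at 8x rms noise and recorded at 37 C. The mean electrodes per network burst in a 40 min exposure recording was expressed as percent change from a 40 min baseline.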

[16] = CCTE_Shafer_MEA_acute_network_burst_percentage: CCTE's Neural Acute Assay for Percentage of Network Bursts, Shafer Lab (AID 2284022);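 also: curves fitted for loss so actives lower network burst percentage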
Method in brief: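 Rat primary cortical neuron networks on 48-well MEA plates, DIV 13 or 15, treated acutely with compound (0.03-40 uM, at least three wells). Percent of spikes within network bursts compared between 40-min recordings before and during exposure at 37 C, expressed as percent change.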

[17] = CCTE_Shafer_MEA_acute_cross_correlation_area: CCTE's Neural Acute Assay for Area of Cross Correlation, Shafer Lab (AID 2284024);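 also: curves fitted for loss of cross-correlation area so actives lower synchrony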
Method in brief: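 Rat primary cortical neurons on 48-well MEA, DIV 13 or 15; compounds 0.03-40 uM. Baseline and post-exposure 40 min recordings at 37 C; percent change in area under pooled inter-electrode cross-correlation near zero lag, relative to DMSO.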

[18] = CCTE_Shafer_MEA_acute_synchrony_index: CCTE's Neural Acute Assay for Synchrony, Shafer Lab (AID 2284027);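 also: network synchrony index of spontaneous spiking in primary rat cortical neurons on MEAs; fitted for loss of signal so actives lower synchrony relative to DMSO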
Method in brief: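 Primary rat cortical neurons on 16-electrode MEA wells were recorded 40 min at baseline (DIV 13 or 15) and 40 min after compound (0.03-40 uM) at 37 C. Synchrony index (0-1) expressed as percent change from baseline, versus DMSO.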

[19] = CCTE_Shafer_MEA_acute_cross_correlation_HWHM: CCTE's Neural Acute Assay for Cross Correlation at Half Width at Half Maximum, Shafer Lab (AID 2284026);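 also: percent change per well from pre-dose baseline in spike cross-correlogram half width; hits are a decrease in cross-correlogram half width relative to DMSO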
Method in brief: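 Rat primary cortical neurons on 48-well MEA plates; 40-min baseline and 40-min post-exposure recordings at 37 C on DIV 13 or 15, compounds 0.03-40 uM. Spikes detected at 8x rms noise; percent change in cross-correlogram HWHM per well vs baseline.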

[20] = CCTE_Deisenroth_AIME_384WELL_CTox_Inactive: Cytotoxicity Assessment (CTOX) in CCTE's 384-well Estrogen Receptor Transactivation Assay without AIME metabolic competence (metabolism negative), Deisenroth Lab (AID 2284039; active = hit-call score of the fitted dose curve at least 0.9, where 1 is the maximum;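 also: cell viability via live-cell protease substrate cleaved to fluorescent probe; cells exposed 24 h to medium preincubated 2 h with alginate-water beads without S9; loss of fluorescence signal means loss of viability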)
Method in brief: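 Metabolism-negative arm: chemicals (10-point, 0.002 - 200 uM) preincubated 2 h with alginate-water lids, medium moved onto VM7Luc4E2 cells for 24 h. Fluorescent live-cell protease readout; bidirectional curve fit.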

Measured: AC50

Chain of Estrogen receptor (Homo sapiens) (P03372 whole entry, looked up): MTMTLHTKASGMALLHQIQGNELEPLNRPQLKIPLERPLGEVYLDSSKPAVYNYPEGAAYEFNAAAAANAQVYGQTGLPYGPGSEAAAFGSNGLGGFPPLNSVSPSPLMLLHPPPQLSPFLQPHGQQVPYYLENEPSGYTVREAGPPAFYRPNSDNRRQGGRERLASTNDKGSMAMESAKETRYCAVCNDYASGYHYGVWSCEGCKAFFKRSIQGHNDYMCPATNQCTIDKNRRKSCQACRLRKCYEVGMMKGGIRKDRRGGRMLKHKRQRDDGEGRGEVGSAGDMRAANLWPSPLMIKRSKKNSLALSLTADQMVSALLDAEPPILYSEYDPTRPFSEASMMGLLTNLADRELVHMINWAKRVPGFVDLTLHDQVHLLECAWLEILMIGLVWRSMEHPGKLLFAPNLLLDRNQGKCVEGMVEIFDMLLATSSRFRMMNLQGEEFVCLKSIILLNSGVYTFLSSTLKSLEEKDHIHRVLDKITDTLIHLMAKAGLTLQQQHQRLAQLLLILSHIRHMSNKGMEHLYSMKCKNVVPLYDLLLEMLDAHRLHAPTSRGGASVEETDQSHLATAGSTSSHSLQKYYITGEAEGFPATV

COP(=O)(OC)OC=C(Cl)Cl
active: [2] 9.72 µM | [3] 4.26 µM | [5] 5.4 µM | [7] 1.16 µM | [8] 0.659 µM | [9] 10.1 µM | [11] 2.02 µM
inactive: [1] | [2] | [3] | [4] | [5] | [6] | [7] | [8] | [9] | [10] | [11]

Oc1ccc(Cl)cc1Cc1ccccc1
active: [12] 8.33 µM | [13] 1.57 µM | [15] 8.31 µM | [16] 5.05 µM | [17] 0.457 µM | [18] 5.05 µM
inactive: [14]

CC(C)N(C(=O)COc1nnc(C(F)(F)F)s1)c1ccc(F)cc1
active: [12] 3.55 µM | [14] 1.32 µM | [16] 5 µM | [19] 20 µM and 10.9 µM | [18] 15 µM | [8] 24.5 µM
inactive: [12] | [13] | [14] | [15] | [16] | [17] | [18] | [1] | [2] | [3] | [20] | [5] | [6] | [7] | [8] | [9] | [10] | [11]

CNC(=O)Oc1cccc(N=CN(C)C)c1
inactive: [1] | [4] | [20] | [6]

CNC(=O)CSP(=S)(OC)OC
inactive: [12] | [13] | [14] | [15] | [16] | [17] | [19] | [18] | [2] | [7] | [9] | [10] | [11]
active: [2] 79.3 µM | [3] 63.8 µM and 27.9 µM | [5] 77.4 µM and 18.9 µM | [7] 78.2 µM | [8] 66.4 µM and 21.9 µM

Cc1[nH]c(=O)n(C(C)(C)C)c(=O)c1Cl
inactive: [1] | [4] | [20]
active: [6] 66.1 µM

CC1(c2ccc(Oc3ccccc3)cc2)OC(=O)N(Nc2ccccc2)C1=O (stereo unspecified)
inactive: [10]
active: [2] 8.59 µM | [3] 4.72 µM | [5] 4.84 µM | [7] 7.84 µM | [8] 4.99 µM | [9] 7.68 µM | [11] 4.55 µM

ClC1C(Cl)C(Cl)C(Cl)C(Cl)C1Cl (stereo unspecified)
inactive: [12] | [14] | [19] | [2] | [3] | [5] | [7] | [8] | [9] | [10]
active: [13] 1.23 µM | [15] 1.1 µM | [17] 9.69 µM | [18] 1.22 µM

COP(=S)(OC)Oc1ccc([N+](=O)[O-])cc1
active: [5] 20.2 µM | [8] 15 µM
inactive: [2] | [3] | [7] | [9] | [10] | [11]

O=C(O)C(F)(F)C(F)(F)C(F)(F)C(F)(F)C(F)(F)C(F)(F)C(F)(F)F
active: [5] 14.1 µM
inactive: [2] | [3] | [4] | [20] | [5] | [7] | [8] | [9] | [10] | [11]

Clc1ccccc1-c1nnc(-c2ccccc2Cl)nn1
inactive: [12] | [13] | [14] | [15] | [16] | [17] | [19] | [18] | [1] | [4] | [20] | [6]

CCC(C)Nc1c([N+](=O)[O-])cc(C(C)(C)C)cc1[N+](=O)[O-] (stereo unspecified)
active: [12] 0.935 µM | [1] 11.1 µM | [6] 8.77 µM
inactive: [13] | [14] | [15] | [16] | [17] | [19] | [18] | [4] | [20]

Oc1cc(Cl)ccc1Oc1ccc(Cl)cc1Cl
inactive: [12] | [13] | [14] | [15] | [17] | [20] | [10]
active: [16] 5 µM | [19] 20 µM | [18] 5 µM | [2] 10 µM | [3] 10.2 µM | [5] 9.79 µM | [7] 8.47 µM | [8] 9.29 µM | [9] 16 µM | [11] 15.6 µM

CC(C)(C)C(O)/C(=C\c1ccc(Cl)cc1Cl)n1cncn1 (stereo unspecified)
active: [4] 148 µM | [20] 144 µM
inactive: [6]

CC(C)OC(=O)Nc1cccc(Cl)c1
inactive: [12] | [13] | [17]
active: [14] 25.2 µM | [15] 20 µM | [16] 20 µM | [19] 20 µM | [18] 20 µM

O=C(O)CCCOc1ccc(Cl)cc1Cl
inactive: [12] | [13] | [14] | [15] | [16] | [17] | [19] | [18]

CCC(C)(C)C(=O)OC1=C(c2ccc(Cl)cc2Cl)C(=O)OC12CCCCC2
inactive: [12] | [13] | [14] | [15] | [16] | [17] | [19] | [18] | [2] | [3] | [5] | [7] | [8] | [9] | [10] | [11]
active: [13] 20 µM | [17] 20 µM | [19] 0.106 µM | [18] 5.2 µM
